Many of the other results were omitted from the sample, so hits are more common in it than they were.
TTR transcr act: TTR transcription activators in neuroblastoma reporter cells, primary screen, cell-based, luminescence, SH-SY5Y, TTR promoter Gaussia luciferase. actives 1.3% (n = 92,000). activation, % at 16.7 µM. 100% = recombinant luciferase protein wells;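 active means activation above the mean of all tested compounds plus 3 SD, cut at about 9.5% in these data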;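 further: cells exposed to compounds for one day before reading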
HuH7 TTR inh: TTR promoter reporter inhibitors in hepatoma cells, counter-screen for TTR transcription activator project, cell-based, luminescence, HuH7 hepatoma; AID 1117279, 2014; shares compounds with TTR transcr act; actives 4% (n = 1,100); inhibition, % at 16.7 µM; HuH7 TTR promoter-Gaussia luciferase reporter;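 active means average inhibition above the solvent-only control wells' mean plus 3 SD, cut at about 15% in these data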;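 further: inhibitors lower well luminescence so higher value means more inhibition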
TTR act confirm: TTR transcription activators, retest, confirmation, cell-based, luminescence, SH-SY5Y, triplicate; shares compounds with TTR transcr act; SHSY5Y TTR promoter Gaussia luciferase; 100% = purified Lucia enzyme wells, no cells; activation, % at 16.7 µM; 1,100 tested, under 10 active; AID 1117280, 2014;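 active means mean activation above a set limit taken from the earlier primary screen, cut at about 11% in these data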
Each line names hits and unclear results; the compound was inactive in the other large screens (follow-up assays come after a bar, where shown).

CN1C(=O)C(C)(C2=CCCCC2)C(=O)NC1=S (stereo not drawn)	none
O=S(=O)(c1ccc(Cl)cc1)N1Cc2cc(Br)ccc2-n2nncc2C1	none
COc1ccc2c3c1OC1C(=O)CC[C@@]4(O)[C@@H](C2)N(CC2CC2)CC[C@]314 (stereo partly drawn)	none
COC(=O)C1=C(c2ccc(OCc3ccccc3)cc2)C[C@@H]2CC[C@H]1N2C(=O)NCc1ccc(F)cc1	none
CNC(=S)N1CCn2cccc2C1c1cccnc1 (stereo not drawn)	none
CC(C)C(CN1CCC(C)(c2cccc(O)c2)[C@@H](C)C1)NC(=O)C1Cc2ccc(O)cc2CN1 (stereo partly drawn)	none
COc1ccccc1-n1c(O)c(/C=N/NC(=S)Nc2ccccc2)c(=O)[nH]c1=S	TTR transcr act 13.5 | HuH7 TTR inh inactive | TTR act confirm inactive
CC1c2ccccc2-n2nncc2CN1CC1CCCCC1 (stereo not drawn)	none
Cc1cccc(-n2c(-c3ccccc3)nc3ccccc3c2=O)n1	none
Cc1ccc2c(c1)C1CN(C)CCC1N2C(=O)/C(C#N)=C/c1ccc2c(c1)OCO2 (stereo not drawn)	none
Cc1cccc(N=Cc2c(O)n(-c3ccccc3C)c(=O)[nH]c2=O)c1	TTR transcr act 12.7 | HuH7 TTR inh inactive | TTR act confirm inactive
C=CCCC1(C(C)C)C(=O)NC(=S)NC1=O	none
OCCN1C2CCC1CC(O)(c1ccc(F)cc1)C2 (stereo not drawn)	none
COc1cccc(C(=O)C2CCCN(Cc3ccc(F)cc3)C2)c1 (stereo not drawn)	none
COC(=O)C1C(c2ccc(I)cc2)CC2CCC1N2C (stereo not drawn)	none
COc1ccc2c3c1OC1[C@H](O)CCC4[C@@H](C2)N(C)CC[C@]314 (stereo partly drawn)	none
O=C(Cc1ccccc1)OCCN1CCOCC1	none
c1cc(OCCN2CC2)ccn1	TTR transcr act 10.3 | HuH7 TTR inh inactive | TTR act confirm inactive
C=CCN1C[C@H](C)N(C(c2ccc(C(=O)N(CC)CC)cc2)c2cccc(OC)c2)CC1C (stereo partly drawn)	none
CN1C2CCC1CC(=NO)C2	TTR transcr act 26.5 | HuH7 TTR inh inactive | TTR act confirm inactive
COC(=O)C1=C(c2cc3ccccc3s2)C[C@@H]2CC[C@H]1N2C(=O)NC1CC1	none
Cc1ccccc1-n1c(O)c(/C=N/c2nccs2)c(=O)[nH]c1=O	none
COc1ccc2c3c1OC1C(=O)CC[C@@]4(O)[C@@H](C2)N(C)CC[C@]314 (stereo partly drawn)	none
COc1cc(CCN)c(OC)cc1C	none
CCN1CCN(c2nc([N+](=O)[O-])nn2C)CC1	TTR transcr act 14.2 | HuH7 TTR inh inactive | TTR act confirm inactive
Clc1ccc([C@H]2CC3CCC2N3)cn1 (stereo partly drawn)	none
COC(=O)C1=C(c2c(C)noc2C)C[C@@H]2CC[C@H]1N2C(=O)N1CCC(C)CC1	none
COC(=O)C1=C(c2ccc(F)cc2OCc2ccccc2)C[C@@H]2CC[C@H]1N2C(=O)NCc1ccccc1	none
CNC1(c2ccccc2Cl)CCCCC1=O (stereo not drawn)	TTR transcr act 15.6 | HuH7 TTR inh inactive | TTR act confirm inactive
O=C1NCN(c2ccccc2)C12CCN(C(c1cccc3ccccc13)c1nnnn1-c1ccc3c(c1)OCCO3)CC2 (stereo not drawn)	none
c1cc2c(cc1-c1ccc3c(c1)OCO3)CNCc1cnnn1-2	none
COc1cccc(C(=O)C2CCCN(Cc3cnn(C(C)C)c3)C2)c1 (stereo not drawn)	TTR transcr act 10.6 | HuH7 TTR inh inactive | TTR act confirm inactive
CN1C(=O)[C@@]23C[C@]4(c5c[nH]c6ccccc56)c5ccccc5N(S(=O)(=O)c5ccccc5)[C@@H]4N2C(=O)[C@@H]1SS3	none
CN1CCN(c2nc([N+](=O)[O-])nn2C)CC1	none
c1ccc2c(c1)CN(Cc1ccc3c(c1)OCO3)Cc1cnnn1-2	none
O=[N+]([O-])c1ccc(C(=Nc2ccccc2)N2CC2)cc1	none
CN(C)CC1CSCCC1(O)c1ccccc1Cl (stereo not drawn)	none
Brc1ccc2c(c1)CN(CC1CCCCC1)Cc1cnnn1-2	TTR transcr act 26.8 | HuH7 TTR inh inactive | TTR act confirm inactive
COC(=O)C1C(c2ccccc2)CC2CCC1N2C (stereo not drawn)	none
O=C(NC1CCCCC1)N1Cc2cc(N3CCOCC3)ccc2-n2nncc2C1	none
CN1CC[C@]23c4c5ccc(OC6OC(C(=O)O)[C@@H](O)C(O)[C@H]6O)c4OC2C(O)C=CC3[C@H]1C5 (stereo partly drawn)	none
CCc1cc(OC)c(CCN)cc1OC	none
O=C1c2ccccc2-n2nnc(-c3ccccc3)c2C2c3ccccc3CCN12 (stereo not drawn)	none
CC1CC2C(C(O)CC3(C)C(O)CCC23)C2(C)CCC(=O)C=C12 (stereo not drawn)	none
COC(=O)C1=C(c2ccc3ccccc3c2)C[C@@H]2CC[C@H]1N2C	none
O=C(CCc1ccccc1)N1Cc2cc(-c3cccc(F)c3)ccc2-n2nncc2C1	none
Cn1c(O)c(/C=C2\N=c3ccccc3=C2CCNC(=S)NC2CC2)c(=O)n(C)c1=O	TTR transcr act 13.3 | HuH7 TTR inh 17.2 | TTR act confirm inactive
CC(=O)C1CCC2C3CCC4CC(O)CCC4(C)C3C(=O)CC12C (stereo not drawn)	TTR transcr act 11.9 | HuH7 TTR inh inactive | TTR act confirm inactive
COc1ccc(-c2ccc3c(c2)CNCc2cnnn2-3)cc1	none
C[C@]12CCC(=O)C[C@@H]1CC[C@@H]1[C@@H]2CC[C@]2(C)[C@@H](O)CC[C@@H]12	none
C=CCCC(NC(=O)OCc1ccccc1)P(=O)(Oc1ccccc1)Oc1ccccc1 (stereo not drawn)	none
CC(=O)C1CCC2C3CCC4CC(O)CCC4(C)C3C(O)CC12C (stereo not drawn)	none
O=C(Cc1ccccc1)N1CCN(CCCc2ccccc2)CC1	none
COC(=O)C1=C(c2ccc(OC(F)(F)F)cc2)C[C@@H]2CC[C@H]1N2C(=O)NC1CC1	TTR transcr act 10.2 | HuH7 TTR inh inactive | TTR act confirm inactive
CCn1c(O)c(/C=N/NC(=O)c2ccccc2)c(=O)[nH]c1=S	none
